PTK2B oligo ant: antagonists of Pyk2 self-association, primary screen, Q293 cells, FERM NanoBiT luminescence, HTS; Protein-tyrosine kinase 2-beta (Homo sapiens), Q14289; AID 1347419, 2020; hit rate 0.83% among 99,000; z-score (the deposit names both 25 µM and 10 µM); hits give low values;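 active means Z-score of -3 or lower, scaled per plate to the spread of control and sample wells; inactive means z-score above -3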;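 further: negative z-score means lost luminescence so less FERM oligomerization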
IL1B NFkB pot: enhancers of NFkB p65 translocation in HUVEC – imaging, IL-1B stimulus, high-content imaging, primary screen; hit rate 0.3% among 94,000; AID 819, 2007; activation, % at 2 µM; HUVEC IL-1B NFkB p65 nuclear translocation imaging;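 active means activation above 40%, about the mean plus 3 SD, also judged a hit on visual image review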;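 further: percent activation is computed from the nuclear over cytoplasmic p65 intensity ratio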
Phagocyt inh: inhibitors of macrophage phagocytosis, primary screen, imaging, J774A.1 cells, IgG beads; J774A.1 macrophage IgG-bead phagocytosis; inhibition, % at 5 µM; hit rate 0.07% among 110,000;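 active means inhibition above the mean of the plate negative controls plus 5 SD, cut at about 13% in these data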;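 further: phagocytic index as fraction of beads internalized from green versus red external bead signal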
IL1B NFkB inh: inhibitors of IL-1B driven NFkB p65 nuclear import, primary screen, imaging, HUVEC, IL-1B stimulus, high-content imaging. HUVEC IL-1B NFkB p65 nuclear translocation imaging. inhibition, % at 2 µM. hit rate 0.43% among 94,000. AID 796, 2007;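 active means inhibition above about 30% together with a positive call from visual inspection of the well image, limit read from the data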;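 further: nuclear over cytoplasmic p65 intensity ratio measured by imaging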
IL1B cytotox: cytotoxicity in IL-1B stimulated HUVEC, primary screen, cytotoxicity control for IL-1B NFkB translocation project, imaging, Hoechst nuclear count, IL-1B stimulus; cell count reduction, % at 2 µM; hit rate 0.41% among 94,000; HUVEC cell count loss; AID 845, 2007;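 active means cell count reduction more than 3 SD above the screen-wide mean, cut at about 70% in these data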
Numbers stand for hits; – = inactive; · = not tested or not shown. In the library only some 1.4% were active in any assay of this set; here they are far more common.

SMILES	PTK2B oligo ant	IL1B NFkB pot	Phagocyt inh	IL1B NFkB inh	IL1B cytotox
CC1CC(C)CN(CCOc2cccc(Cl)c2Cl)C1 (stereo not drawn)	·	·	–	·	·
CCOC(=O)CSc1nc2ccc(N3CCOCC3)cc2c(=O)n1Cc1ccc2c(c1)OCO2	·	·	–	·	·
Cc1cc(C)c2c(N)c(C(=O)NCC3CCCCC3)sc2n1	–	–	–	–	–
C=C(c1ccc(O)cc1)c1ccc(O)cc1	-4.6	–	–	–	–
O/N=C(\COc1ccccc1O)c1ccccc1	–	–	–	–	–
COc1ccc(C(=O)N2CCCCC2)cc1S(=O)(=O)Nc1cccc(C(=O)O)c1	–	–	·	–	–
COC(=O)C1=C(C)n2nnnc2NC1c1ccc(Cl)cc1 (stereo not drawn)	–	42.2	–	–	–
COc1ccc(OC)c(NC(=O)Nc2ccccc2C)c1	–	–	–	–	–
CSC1=C(C#N)C(c2ccccc2Cl)C(C(C)=O)=C(C)N1 (stereo not drawn)	-3.1	–	·	–	–
COC(=O)Nc1nnc(SCc2ccc(C)cc2)s1	–	–	·	–	–
O=C(NCC(=O)N(CCN1CCOCC1)C(C(=O)NC1CCCC1)c1cccs1)c1ccco1 (stereo not drawn)	–	–	–	–	–
CC1=NN(Cc2ccccc2)C(=O)C1C(c1ccccc1)C(C#N)C#N (stereo not drawn)	-3.6	–	·	–	–
O=C(Cn1nc(-c2ccccc2)ccc1=O)NCC1COCCO1 (stereo not drawn)	–	–	·	98	89
COc1ccc(CN(C(=O)c2cccs2)C(C(=O)NC2CCCCC2)c2ccc3ncccc3c2)cc1 (stereo not drawn)	-3.1	–	·	–	–
COC(=O)C(/C=N/OCc1ccc([N+](=O)[O-])cc1)NC(=O)c1ccccc1 (stereo not drawn)	–	43.9	–	–	–
NC(=O)/C=C\C(=O)Nc1cccc(C(F)(F)F)c1	–	–	–	–	84
Cc1ccc(C(=O)Nc2ccc(O)cc2C(=O)O)cc1C	–	119	–	–	–
CCOC(=O)CN(C(=O)Cn1nnc2ccccc21)C(C(=O)NCCOC)c1ccccc1 (stereo not drawn)	–	–	–	–	–
c1ccc(C2=NC(c3ccccc3)N=C(c3ccccc3)N2)cc1	–	–	·	–	–
O=C(NC1CCCCC1)N1CCc2ccccc21	–	–	–	–	–
O=C(CCC(=O)N(CC(=O)NC1CCCC1)C1CCCC1)Nc1ccccn1	–	127.4	–	–	–
CC(=O)C1=C(C)OC(N)=C(C#N)C1c1cc2cc(C)c(C)cc2nc1Cl (stereo not drawn)	–	43	–	–	–
Cn1cc(S(=O)(=O)N2CCN(c3cccc(C(F)(F)F)c3)CC2)c(=O)n(C)c1=O	·	–	–	56	–
CCCC(C)(C)NC(=O)CCCCC(=O)NC(C)(C)CCC	–	–	–	–	–
Nc1ncc(Br)cc1S(=O)(=O)NCCC(=O)N1CCN(c2ccccn2)CC1	–	·	–	·	·
SMILES	PTK2B oligo ant	IL1B NFkB pot	Phagocyt inh	IL1B NFkB inh	IL1B cytotox
CCOC(=O)C1C(=O)Nc2nc(C)nn2C1c1ccccc1 (stereo not drawn)	–	83.6	–	–	–
COc1ccc2nc3c(cc2c1)c(NC(=O)c1cccs1)nn3CC(C)C	-3.4	–	–	–	–
CCOc1ccc(C(=O)OCCN(C)C)cc1	–	58	–	–	–
O=S(=O)(NCCSCc1ccc(Cl)cc1Cl)c1ccc2c(c1)OCCO2	–	–	–	–	–
O=C(CSc1nnc(-c2c[nH]c3ccccc23)o1)N(Cc1ccccc1)c1ccc(F)cc1	-3.32	–	·	–	–
CC(OC(=O)C1CCC(=O)N1)C(=O)Nc1cc(Cl)cc(Cl)c1 (stereo not drawn)	·	·	–	·	·
COC(=O)C1=C(C)NC2=C(C(=O)CC(c3cccs3)C2)C1c1ccsc1 (stereo not drawn)	–	–	–	–	–
Cc1nc2cc(NS(=O)(=O)c3c(C)c(C)cc(C)c3C)ccc2s1	-3.83	–	·	–	–
CCC(C)NC(=O)CSc1nnc(-c2cc(-c3ccc(C)cc3)nc3ccccc23)n1N (stereo not drawn)	–	72.9	–	–	–
C1=Nc2c(NCc3ccccc3)ncnc2Oc2ccccc21	–	–	–	98	91
COc1ccc(OC)c(N(CC(=O)Nc2cccnc2)S(=O)(=O)c2ccc(OC)c(OC)c2)c1	–	–	–	91	90
Cc1nc2ccc(NS(=O)(=O)c3c(C)c(C)cc(C)c3C)cc2s1	–	–	–	–	–
O=C(Cc1n[nH]c(=O)[nH]c1=O)N/N=C/c1cccc(O)c1	–	–	–	–	–
O=C(OCc1ccc(Cl)cc1Cl)c1ccncc1	–	126	–	–	–
O=C(COC(=O)c1n[nH]c(=O)c2ccccc12)c1ccccc1	–	–	–	–	–
COc1ccc(CCNC(=O)C2CCN(S(C)(=O)=O)CC2)cc1OC	–	–	–	–	–
Cc1cc(C)c(CSc2ncc(-c3ccc([N+](=O)[O-])cc3)[nH]2)c(C)c1	–	–	·	–	–
O=C(Cn1c(C(=O)N2CCc3ccccc3C2)cc2sccc21)c1ccccc1	-3.99	–	–	–	–
Cc1c(C(=O)NCc2ccco2)oc2ccc(S(=O)(=O)N3CCC4(CC3)OCCO4)cc12	–	–	·	32	–
CC1SC(=NC(=O)C(C)N2C(=O)c3ccccc3C2=O)NC1=O (stereo not drawn)	–	–	·	–	–
CN(C)c1nc(N)nc(/C(C#N)=C/C2CC3C=CC2C3)n1 (stereo not drawn)	–	42	–	–	–
O=C(c1csc2ccccc12)N1CCN(c2ccc(Cl)c(Cl)c2)CC1	–	–	·	62	–
CCOCCCNC(=O)c1c[nH]c2ccc(S(=O)(=O)Nc3cccc(OC)c3)cc2c1=O	–	–	–	–	–
CC1(C)CC(=O)C=C(Nc2ccc(C(=O)O)cc2)C1	–	–	·	–	–
CC1(C)CC(=O)c2cc(OCC(=O)O)ccc2O1	–	–	–	–	–
SMILES	PTK2B oligo ant	IL1B NFkB pot	Phagocyt inh	IL1B NFkB inh	IL1B cytotox
COc1ccc(NC(=O)Cc2nn(C)c(=O)c3ccccc23)c2ncccc12	·	·	–	·	·
Cc1ccc(NC(=O)c2cc(NC(=O)CCC(=O)O)ccc2N2CCCCC2)cc1	–	–	–	–	92
CCOC(=O)c1sc(NC(=O)CSc2n[nH]c(-c3ccccc3)n2)c(C#N)c1C	–	·	–	·	·
COc1ccc2nc(NC(=O)CN(c3ccc(C)cc3)S(=O)(=O)c3c(C)nn(C)c3C)sc2c1	–	–	·	–	–
O=C(CCOc1ccccc1)NCC(c1ccco1)N1CCCCC1 (stereo not drawn)	–	–	–	–	–
Cc1nc(S/C(=C/c2ccc(-c3cccc(Cl)c3)o2)C(=O)O)n[nH]1	–	–	·	–	–
